# Compound activity as filed in PubChem BioAssay.
# Shown are actives, neighbours in structure and some others; about 4.3% of the full set was active somewhere.
# UBC13 polyUb = human UBC13 polyubiquitination inhibition. hit rate 0.47% among 330,000. AID 485273. inhibition, % at 20 µM. P61088. UBC13 polyubiquitin chain formation, TR-FRET; in the data active = inhibition above about 45%, passing the limit was not always enough
# Target sequence (P61088 whole entry, looked up): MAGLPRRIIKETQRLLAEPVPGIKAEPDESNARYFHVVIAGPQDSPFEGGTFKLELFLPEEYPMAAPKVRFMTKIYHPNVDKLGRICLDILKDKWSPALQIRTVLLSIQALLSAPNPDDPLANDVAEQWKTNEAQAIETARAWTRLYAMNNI
# GRIN3A LBD mod = NR3A (human) ligand-binding domain modulation; NR3A LBD differential scanning fluorimetry, Tm shift; 0% = protein alone, 100% = glycine-bound protein; Tm shift relative to glycine control, % at 25 µM; hit rate 2.5% among 340,000;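 active = melting temperature shift of at least 10% of the positive control shift, at one fixed dose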
# NALP1 inh = inhibitors of NALP1 inflammasome in yeast; S. cerevisiae NALP1/ASC/caspase-1 growth, X-gal OD620, 72 h; inhibition, % at 10 µM; hit rate 0.61% among 280,000; in the data active = inhibition mostly above about 24%, no sharp cut-off; inactive = mostly below about 32%
# dFosB activator = mouse delta FosB homodimer activation. hit rate 0.99% among 340,000. purified delta FosB, TAMRA-CDK5 oligo fluorescence polarization; percent of positive-control signal above neutral wells. P13346. activation, % at 25 µM;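 active = mean activation above about 17%, with every replicate also reaching it, limit read from the data, passing the limit was not always enough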
# Target sequence (P13346 whole entry, looked up): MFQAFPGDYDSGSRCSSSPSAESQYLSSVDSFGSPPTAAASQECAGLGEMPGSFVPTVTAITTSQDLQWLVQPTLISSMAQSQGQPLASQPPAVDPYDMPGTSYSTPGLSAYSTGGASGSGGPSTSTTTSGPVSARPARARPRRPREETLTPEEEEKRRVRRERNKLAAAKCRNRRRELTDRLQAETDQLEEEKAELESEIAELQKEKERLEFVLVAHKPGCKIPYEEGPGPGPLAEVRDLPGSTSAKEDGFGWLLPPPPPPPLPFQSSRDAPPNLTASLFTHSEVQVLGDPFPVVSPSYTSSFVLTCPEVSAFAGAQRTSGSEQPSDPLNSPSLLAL
# Yeast superoxide = yeast age-related superoxide inhibition as caloric restriction mimetic; S. cerevisiae aged cells, superoxide DHE fluorescence; active compounds read low; superoxide response (% of plate mean), % at 10 µM; hit rate 0.18% among 330,000; AID 2690;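 active = superoxide response under a set limit, about three screen SD below normal, cut at about 65% in these data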;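 also: yeast aged for seven days with compound at 30 °C before DHE staining; 100% = average MFI of all compound-treated wells on the plate with controls excluded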
# Starred values were filed as active, the others as inactive; / = no result shown.
SMILES,UBC13 polyUb,GRIN3A LBD mod,NALP1 inh,dFosB activator,Yeast superoxide
CC(C)Sc1nc(N2CCOCC2)c2c(c1C#N)CC(C)(C)SC2,-4.1,1.9,35.6*,-5.1,89.7
CN(C)S(=O)(=O)c1cccc(NC(=S)N/N=C/c2cccc(O)c2)c1,-1.5,-1.2,2.0,2.2,87.2
C/C(=N\NC(=O)c1nnn(-c2nonc2N)c1CN(C)c1ccccc1)c1cccc(O)c1,-3.8,4.9,11.0,-14.6,88.5
COc1ccc(C(=O)/C(C#N)=N/Nc2ccc([N+](=O)[O-])cc2)cc1,-235.1,16.9*,6.2,-7.5,117.6
C/C1=C\CCC2C(/C=C(\C)CC1)OC(=O)C2CN1CCCCC1 (stereo not given),-0.2,-1.0,2.9,5.2,104.9
Cc1ccc(/C=N/NC(=O)c2nnn(-c3nonc3N)c2CN(C)c2ccccc2)s1,-27.0,18.1*,7.4,-13.3,91.4
COc1ccc(C(CCNCc2ccc(F)cc2)c2ccc(F)cc2)cc1 (stereo not given),19.4,-1.5,67.9*,-4.9,112.7
CC(C)c1ccc(/C=C/C(=O)Nc2ccc(CN3CCOCC3)cc2)cc1,17.4,-2.5,39.5*,/,99.1
O=C(CCS(=O)(=O)c1cccs1)Nc1ccc(C(=O)NCc2ccccc2)cc1,4.5,2.2,8.4,-4.7,104.9
COc1ccc(/C=N\NC(=O)CCN2CCN(c3ccccc3)CC2)cc1OC,7.2,-1.1,-9.7,-3.6,90.5
CCn1c(SCC(=O)Nc2ccccc2C)nc2nc3c(cc2c1=O)COC(C)(C)C3,4.8,0.3,16.5,-2.5,81.2
CCOC(=O)c1ccc(NC(=O)CSc2nc3ncccc3[nH]2)cc1,4.7,-2.4,20.2,-1.5,102.3
CCOc1ccc(S(=O)(=O)N(CC)CC(=O)NCc2ccncc2)cc1C,1.7,-2.3,20.6,-5.0,106.4
CC(=N\Nc1ccc(Cl)cc1)/C(=N/O)C(=O)Nc1ccccc1,5.9,22.9*,10.6,-1.8,81.9
COc1ccc(/C=C/C(=O)c2ccc(O)cc2)cc1,-1.6,11.0*,1.9,-5.8,87.3
CN(Cc1c(C(=O)N/N=C/c2cccc(O)c2)nnn1-c1nonc1N)c1ccccc1,-8.3,31.0*,27.6,-6.4,94.2
CC(=O)OC(C)(C)/C=C/C(=O)[C@](C)(O)C1[C@H](O)C[C@@]2(C)C3CC=C4C(C=C(O[C@@H]5O[C@H](CO)[C@@H](O)[C@H](O)[C@H]5O)C(=O)C4(C)C)[C@]3(C)C(=O)C[C@]12C (stereo not given in full),-10.4,15.7*,/,-3.6,122.7
O=C(CSc1nnc(CNC(=O)c2ccccc2F)o1)NC1CCCC1,11.4,-3.4,-29.2,-6.3,100.9
O=[N+]([O-])c1cc(C(F)(F)F)ccc1NCCCCNS(=O)(=O)c1ccc(Cl)cc1,-8.6,8.9,22.6,1.1,100.1
COc1ccc(S(=O)(=O)N(C)c2ccc(C(=O)Nc3ccccc3C(=O)N3CCOCC3)cc2)cc1OC,6.4,0.8,8.0,-8.0,98.4
O=C(O)c1cc(C(=O)O)cc(-c2ccc(/C=c3/sc4nc5ccccc5n4c3=O)o2)c1,/,10.1*,2.4,-13.8,/
COCCNC(=O)Cn1nc(-c2ccccc2F)ccc1=O,-4.4,0.7,18.9,4.5,/
COc1ccccc1C1CC(c2c(-c3ccccc3)c3cc(Cl)ccc3[nH]c2=O)=NN1S(C)(=O)=O (stereo not given),17.2,25.4*,8.8,2.1,108.1
COc1cccc(NC(=O)CSc2nc3c([nH]c4ccccc43)c(=O)n2C)c1,-11.8,37.9*,2.1,10.4,121.5
Cc1c(C)n(C)c2ccc(C(=O)NCCN3CCOCC3)cc12,-4.4,1.2,13.5,4.7,95.8
SMILES,UBC13 polyUb,GRIN3A LBD mod,NALP1 inh,dFosB activator,Yeast superoxide
Cc1cc(C(C)(C)C)cc(C)c1C(=O)O,5.9,-0.1,12.1,-4.7,105.0
CCCCCCCCCOC(=O)C(CC(=O)O)N1CCOCC1 (stereo not given),11.0,0.3,44.9*,-3.5,105.1
COC(=O)c1ccc(NC(=O)Nc2ccc(OC)cc2)cc1,-4.2,10.3*,4.4,-4.7,96.1
C=CCN(CC(=O)Nc1cccnc1)S(=O)(=O)c1ccc(Cl)cc1,9.5,0.6,/,1.0,76.5
O=C1c2cccc3cccc(c23)C(=O)N1Cc1ccccc1,25.2,0.5,3.7,4.2,102.4
COc1cccc(Oc2coc3cc(OC(=O)N4CCOCC4)ccc3c2=O)c1,3.6,10.2*,12.6,-17.1,91.7
O=C(O)c1cccc(NC(=O)c2cn(-c3ccccc3)nc2-c2cccc(Br)c2)c1,-14.7,14.8*,-8.2,-20.2,105.7
Oc1ccc(N=Nc2nc(-c3ccccc3)c(-c3ccccc3)[nH]2)cc1,-257.0,2.0,31.6,-0.8,103.5
O=C(NNC(=O)c1cccs1)c1ccc(Br)o1,/,-1.3,24.7,-0.4,92.7
CC(C)(C#N)Nc1ccccc1,2.6,-0.6,17.5*,-2.8,104.5
Nc1c(N(CCCO)C(=O)C2CCCCC2)c(=O)[nH]c(=O)n1Cc1ccccc1,0.9,-0.2,/,-2.8,99.7
CCOC(=O)C1=C(CC)Nc2ccccc2N=C1NC(=O)Nc1ccc(Cl)c(Cl)c1,-6.2,28.3*,-0.7,-8.0,126.5
CCc1ccc(S(=O)(=O)ON2C(=O)c3ccccc3C2=O)cc1,17.2,16.2*,-9.2,-8.0,/
COCCCNC(=O)c1ccccc1SC,-2.5,12.6*,10.7,-1.1,85.3
COc1ccc(C(=O)NC(=S)NNC(=O)c2ccc3ccccc3n2)cc1,-7.4,10.9*,31.9,14.9,62.6*
Cc1cccc(N2CCN(C(=O)CCC(=O)N3CC(C)Oc4ccc(C)cc43)CC2C)c1 (stereo not given),11.1,-1.2,15.5,-3.1,85.8
S=C(NCc1ccc(Cl)cc1Cl)Nc1ccccc1,12.5,12.7*,32.7,-13.0,95.6
CCC(=O)c1ccc(OCC(=O)OCC(=O)NCCCc2ccccc2)cc1,3.1,1.0,/,-11.4,105.5
Nc1nonc1-n1nnc(C(=O)N/N=C/c2cc(Br)ccc2O)c1CNc1ccccc1,-33.0,23.3*,-10.7,51.8*,68.8
NS(=O)(=O)c1ccc(NS(=O)(=O)c2ccc(NC(=O)c3ccc(-c4ccccc4)cc3)cc2)cc1,-13.5,23.5*,6.3,10.3,95.1
COc1cc(/C=N/NC(=O)COc2cccc(F)c2)ccc1OS(=O)(=O)c1ccc(C)cc1,-13.1,6.2,20.7,-11.3,100.7
Cc1cc(C)cc(NC(=O)c2cnn(-c3ccccc3)c2C2CCNCC2)c1,6.9,-1.7,23.0*,-6.5,94.6
Oc1ccc(-c2nc3ccccc3s2)cc1,6.6,14.9*,9.4,-3.4,91.4
